In ChEMBL document CHEMBL3433997, “St. Jude Leishmania screening dataset” (2016):

Experiments:
Format in all cases: functional
[1] = molecular target: Solute carrier family 2, facilitated glucose transporter member 1 (Homo sapiens) (UniProt P11166); experiment: ST_JUDE_LEISH: Cytotoxicity at 2uM final concentration against transgenic Leishmania Mexicana promastigotes LmGLUT1 that are glucose transport deficient and complemented with the human glucose transporter GLUT1. Activity is measured by DNA content using SYBR green in vitro
[2] = molecular target: Hexose transporter 1 (Plasmodium falciparum) (UniProt O97467); experiment: ST_JUDE_LEISH: Cytotoxicity at 2uM final concentration against transgenic Leishmania Mexicana promastigotes LmPfHT that are glucose transport deficient and complemented with the Plasmodium falciparum hexose transporter. Activity is measured by DNA content using SYBR green in vitro
[3] = molecular target: Glucose transporter (Leishmania mexicana) (UniProt O61059); experiment: ST_JUDE_LEISH: Cytotoxicity at 2uM final concentration against transgenic Leishmania Mexicana promastigotes LmGT2 that are glucose transport deficient and complemented with the L. Mexicana glucose transporter 2. Activity is measured by DNA content using SYBR green in vitro

Sequence of Solute carrier family 2, facilitated glucose transporter member 1 (Homo sapiens) (P11166 whole entry): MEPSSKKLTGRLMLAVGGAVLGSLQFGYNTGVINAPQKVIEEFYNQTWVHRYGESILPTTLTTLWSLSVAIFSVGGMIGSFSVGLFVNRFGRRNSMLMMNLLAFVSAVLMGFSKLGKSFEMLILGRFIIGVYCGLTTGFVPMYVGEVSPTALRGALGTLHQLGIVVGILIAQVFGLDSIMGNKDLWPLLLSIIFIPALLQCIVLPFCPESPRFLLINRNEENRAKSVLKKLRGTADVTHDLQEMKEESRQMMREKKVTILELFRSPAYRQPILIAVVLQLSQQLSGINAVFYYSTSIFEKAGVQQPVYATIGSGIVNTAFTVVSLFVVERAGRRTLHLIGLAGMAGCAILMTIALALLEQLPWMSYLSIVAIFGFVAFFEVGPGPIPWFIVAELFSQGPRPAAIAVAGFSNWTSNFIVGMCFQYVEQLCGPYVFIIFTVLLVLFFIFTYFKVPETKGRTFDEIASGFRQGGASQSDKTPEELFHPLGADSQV

| SMILES | inhibition [1] [%] | inhibition [2] [%] | inhibition [3] [%] |
| --- | --- | --- | --- |
| Cc1cccc2nc(-c3cccc(-c4ccc(NC(=O)CC5NC(=O)c6ccccc65)cc4)c3)[nH]c12 (stereo not drawn) | 8.73 | 9.29 | 7.01 |
| COc1ccccc1/C=C/C(=O)NCCC1CCN(CCCCCNC(=O)/C=C/c2ccc(Cl)c(Cl)c2)CC1 | 16.2 | 13 | 12.2 |
| O=C(Nc1ccc(Oc2ccccc2)cc1)N(Cc1ccc(-c2cccc(CN3CCNCC3)c2)cc1)C1CCN(Cc2ccccc2)CC1 | 3.46 | 3.12 | 3.01 |
| CC(=Nc1ccc(Cl)c(Cl)c1)N(C)C | 0.17 | 0.54 | 0.02 |
| Cc1cc(Nc2cccc(C#N)c2)nc(Nc2ccccc2C)n1 | 77.7 | 91.1 | 52.3 |
| CS(=O)(=O)N(c1ccccc1)c1cc(C(=O)N[C@@H](Cc2ccccc2)[C@H](O)CNC2CC2)cc(N2CCCC2=O)c1 | 4.45 | 5.62 | 4.38 |
| CN(C)C(CNC(=O)c1cc(-c2ccncc2)c(-c2cc3ccccc3[nH]2)o1)c1ccccc1 (stereo not drawn) | 3.53 | 2.32 | 2.06 |
| COc1ccc(CN2CCCC(N3CC4(OC3=O)c3ccccc3-c3ccccc34)C2)c(O)c1 (stereo not drawn) | 5.47 | 4.69 | 4.18 |
| CCc1nc2c(N)nc(N)nc2nc1-c1ccc(OC)cc1 | 0.85 | 0.84 | 1.23 |
| COc1cccc2c1CCN(CCN1CCC(NC(=O)c3ccc(-c4cccc(Cl)c4Cl)cc3)CC1)C2 | 6.67 | 6.1 | 5.27 |
| CCOc1cc(C(=O)NC2CCN(Cc3ccccc3)CC2)ccc1-c1nc2cc(Cl)c(F)cc2[nH]1 | 3.61 | 2.49 | 3.19 |
| CN(C(=O)c1nn(-c2ccccn2)c2nccc(-c3cccs3)c12)C1CCCCC1 | 5.01 | 5.58 | 3.33 |
| CC(=O)Nc1cccc(C(=O)Nc2ccc(-c3cccc(-c4nc5cc(F)ccc5[nH]4)c3)cc2)c1 | 4.65 | 4.15 | 5.47 |
| O=C(CCc1ccccc1)NC(c1ccc(Cl)cc1)c1ccc2cccnc2c1O (stereo not drawn) | -0.41 | 1.91 | 3.42 |
| Oc1ccc(CC2CCCN(c3nc(NCCCOc4ccccc4-c4ccccc4)nc(N4CCNCC4)n3)C2)cc1 (stereo not drawn) | -0.74 | -1.72 | -1.02 |
| CCCCCCCN1CC[C@@H](CCCc2ccnc3ccc(OCC4CCCNC4)cc23)[C@@H](CC)C1 (stereo partly drawn) | 4.6 | 3.17 | 1.43 |
| O=C(NCC1CCC(C(=O)NCCN2CCCCC2)CC1)c1ccc(O)c(-c2ccc(Cl)c(Cl)c2)c1 (stereo not drawn) | -0.83 | 0.49 | 0.18 |
| COc1ccccc1C1CCN(CCCCNC(=O)c2ccc(NC(=O)c3ccc(Cl)cc3)cc2)CC1 | 1.27 | 3.41 | 2.05 |
| COc1ccc(C(=O)CCC(=O)N(Cc2ccc(-c3ccc(CNCCc4ccc(S(C)(=O)=O)cc4)cn3)cc2)C(C)CN(C)C)cc1F (stereo not drawn) | 3.43 | 3.18 | 2.85 |
| CCNc1cc(C(=O)N[C@@H](Cc2ccccc2)[C@H](O)CNC2(C)CCCCC2)cc(N2CCCCS2(=O)=O)c1 | 1.96 | -0.16 | -0.26 |
| O=C(Nc1ccc2c(c1)OCO2)c1cc(-c2cccnc2)nc2ccc(Cl)cc12 | 3.49 | 0.67 | -0.92 |
| CCCOC(=O)C1=C(C)NC2=C(C(=O)CC(c3ccc(OC)c(OC)c3)C2)C1c1cccc(O)c1 (stereo not drawn) | 8.78 | 9.73 | 8.46 |
| CC(C)CN(c1nc(C(=O)NNC(=O)[C@H](CC2CC2)NC(=O)c2cc3cc(OCCN(C)C)ccc3o2)cs1)C1CC1 | 6.19 | 6.53 | 7.9 |
| COc1ccc2ncc(F)c(CCN3CCC(NCc4cc(F)c5c(c4)OCCO5)CC3)c2n1 | 14.4 | 20.5 | 17.9 |

| SMILES | inhibition [1] [%] | inhibition [2] [%] | inhibition [3] [%] |
| --- | --- | --- | --- |
| CC(Cc1ccc(CN2CCN(Cc3ccccc3)CC2)cc1)NCC(O)c1cccc(C(F)(F)F)c1 (stereo not drawn) | 5.03 | 4.18 | 5.25 |
| c1cncc(CCNCc2cccc(-c3csc(-c4nc5ccccc5[nH]4)c3)c2)c1 | 4.04 | 4.06 | 2.64 |
| Cc1ccc(-c2cnc3[nH]cc(-c4ccc(C(=O)O)c(C)c4)c3c2)cc1C | 1.15 | 1.14 | 1.64 |
| Oc1ccccc1CN1CCCC(COC(c2ccc(F)cc2)c2ccc(F)cc2)C1 (stereo not drawn) | 3.68 | 3.28 | 0.55 |
| O=C(Nc1cccc(Cl)c1Cl)N1CCc2cc3nccc(N4CCN5CCC[C@H]5C4)c3cc21 | -0.2 | 1.06 | 3.39 |
| Cc1ccc2c(=O)n(C)c(=O)n(C)c2n1 | 6.05 | 2.94 | 1.62 |
| CC(C)CCNc1nc(NCCc2ccccc2)c2cc(O)ccc2n1 | 7.05 | 3.99 | -2.18 |
| CCCC(=O)c1cnc2cc(O)ccc2c1Nc1ccccc1C | 6.19 | 6.97 | 0.57 |
| Cn1c(=N)n(CC(=O)N2CCc3ccc(Cl)cc3C2Cc2ccc(Cl)c(Cl)c2)c2ccccc21 (stereo not drawn) | 0.36 | 1.29 | 5.67 |
| CCCNC[C@@H](O)[C@H](Cc1ccccc1)NC(=O)c1cc(NCC)cc(N2CCCCS2(=O)=O)c1 | 1.97 | 2.32 | 2.85 |
| N=C(N)NN=Cc1ccccc1OCc1ccccc1Cl | -0.49 | 2.44 | 0.38 |
| CN(C)c1ccc(CN2CCC(NC(=O)c3ccc(-c4cccc(F)c4)s3)CC2)cc1 | 4.53 | 5.36 | 1.82 |
| COc1cc(C=NNc2ccnc3cc(Cl)ccc23)ccc1O | 2.02 | 2.62 | 3.46 |
| CN1CCN(c2ccnc3ccc(NC(=O)Nc4cccc5c(C#N)cccc45)cc23)CC1 | 2.25 | 2.35 | 2.75 |
| CCOC(=O)C(=CNc1ccc(Cc2cnc(N)nc2N)cc1CC)C(=O)OCC | 2.65 | 2.16 | -3.12 |
| Cc1cc(O)c(C(C)C)cc1C1(c2cc(C(C)C)c(O)cc2C)OC(=O)c2ccccc21 | 8.43 | 6.64 | 6.75 |
| COc1ccccc1NC(=S)N/N=C/c1ccc(O)cc1O | 1.28 | 6.07 | 0.42 |
| FC(F)(F)c1ccc2[nH]c(-c3ccc(-c4ccc(CNCc5cnn(-c6ccccc6)n5)cc4)cc3)nc2c1 | 2.68 | 0.52 | 0.17 |
| CC(C)C(NC(=O)Cc1cccc2ccccc12)C(=O)Nc1cccc(C#N)c1 (stereo not drawn) | 2.08 | 3.27 | 2.76 |
| CCOc1ccc(NC(C)=O)c(O)c1 | 5.79 | 5.38 | 3.62 |
| Cc1ccc(C2CC(c3cccs3)=NN2C(=O)c2ccc(Br)o2)cc1 (stereo not drawn) | 3.24 | 1.47 | 2.89 |
| Cc1cccc2nc(-c3cccc(-c4ccc(CNCc5cnn(-c6ccccc6)n5)cc4)c3)[nH]c12 | 0.18 | 2.02 | 0.22 |
| COc1cc(C2CCN(CCCCNC(=O)c3ccc(NC(=O)c4cc(C(F)(F)F)cc(C(F)(F)F)c4)cc3)CC2)ccc1OC(C)C | 1.12 | 0.93 | 1.71 |
| COc1ccc(-c2nc3c4ccccc4c4ccc(I)cc4c3[nH]2)cc1 | 5.22 | 2.48 | 2.32 |

| SMILES | inhibition [1] [%] | inhibition [2] [%] | inhibition [3] [%] |
| --- | --- | --- | --- |
| COc1ccc(CSC2CCCCC23NC(=S)NC3=S)cc1 (stereo not drawn) | 4.42 | 1.41 | 3.2 |
| CC(=O)Nc1cccc(CNCc2ccc(-c3cnc(N4CCCC(c5ccccc5)C4)nc3)cc2)c1 (stereo not drawn) | 4.23 | 2.57 | 2.2 |
| C[C@@H](Oc1cc(-n2cnc3cc(SCCN4CCN(C)CC4)ccc32)sc1C(N)=O)c1ccccc1Cl | 35.4 | 40.9 | 23.6 |
| CCCC(=O)Nc1ccc(Cl)c(NC(=O)COc2cc(C)ccc2C(C)C)c1 | 9.77 | 8.41 | 8.05 |
| C=CCc1cc(Br)ccc1OCCCOc1c(N)nc(N)nc1N | 6.42 | 7.13 | 3.62 |
| O=C(NCCN1CCCC1)c1cccc(Nc2nccc(Nc3ccc(Oc4ccccc4)cc3)n2)c1 | 2.86 | 3.85 | 2.53 |
| Cc1cccc2nc(C3CCN(CC4CCN(C(=O)/C=C/c5ccc(Cl)c(Cl)c5)CC4)CC3)[nH]c12 | 10.9 | 11.5 | 10.6 |
| O=C(Nc1ccccc1)Nc1cccc(-c2nn3c(OCCN4CCCC4)cccc3c2-c2ccncc2)c1 | 5.75 | 6.38 | 6.34 |
| CN(C)CCN(Cc1ccccc1-c1ccc(CNCCc2ccccc2)cc1)C(=O)NC1CCCCC1 | 3.67 | 3.66 | 0.85 |
| CCOC(=O)COc1cccc(CNc2ccc3nc(N)nc(N)c3c2)c1 | 2.95 | 1.84 | 1.48 |
| COc1cccc(-c2nn(C)c3sc(C(=O)Nc4cccnc4)cc23)c1 | 0.24 | -1.97 | -0.35 |
| Fc1ccccc1C=NN=c1cc[nH]c2ccccc12 | 4.61 | 4.39 | 4.15 |
| C[C@H](Cc1ccc(Oc2ccc(C[C@@H](C)NC[C@H](O)c3cccc(Cl)c3)cc2)cc1)NC[C@H](O)c1cccc(Cl)c1 | 106 | 104 | 102 |
| CCCNCc1ccc(-c2ccc(CN(CCOC)C(=O)c3cscn3)cc2)nc1 | 1.92 | 1.83 | 2.19 |
| COc1ccccc1-c1ccc(C(=O)NCC2CCCN(Cc3cccc(C(F)(F)F)c3)C2)s1 (stereo not drawn) | 6.82 | 8.99 | 7.33 |
| CCN(CC)CCN(Cc1ccc(-c2ccc(C(F)(F)F)cc2)cc1)C(=O)Cn1c(CCc2cc(F)cc(F)c2)nc(=O)c2ccccc21 | 1 | 1.07 | 1.47 |
| O=C(Nc1cccc(CN2CCN(Cc3ccc(O)cc3)CC2)c1)c1ccc(Cl)c(Cl)c1 | 3.5 | 5.27 | 2.47 |
| Cc1cccc2nc(-c3cccc(-c4cccc(NC(=O)c5cccnc5)c4)c3)[nH]c12 | 2.26 | -0.15 | -3.86 |
| Clc1ccc(OC2CCC(Cn3ccnc3)(c3ccc(Cl)cc3Cl)CC2)c(Cl)c1 (stereo not drawn) | 6.14 | 3.28 | -0.14 |
| Cc1ncc([N+](=O)[O-])n1CCOC(=O)NC(Nc1ccc(Br)cc1)C(Cl)(Cl)Cl (stereo not drawn) | 2.8 | 0.15 | -1.63 |
| COc1cc2c(cc1S(=O)(=O)c1ccc(NC(=O)Nc3ccc(F)cc3)cc1)CCN(C)CC2 | 3.01 | 2.22 | 3.04 |
| CCn1c(-c2nonc2N)nc2cnc(Oc3cccc(NC(=O)c4ccc(OCCN5CCCCC5)cc4)c3)cc21 | 17.2 | 28.1 | 13.7 |
| COc1cccc(CN(C(=O)Nc2ccccc2F)[C@H]2C[C@H]3C(=O)Nc4cc(F)ccc4C(=O)N3C2)c1 | 4.68 | 4.97 | 5.37 |
